Sampled rows, rich in hits. Any-hit rate of the full collection: about 19%.
DT40 TDP1 no CPT – qHTS for Inhibitors of human tyrosyl-DNA phosphodiesterase 1 (TDP1): qHTS in cells in absence of CPT. DT40 Tdp1-/- hTDP1 cells, no CPT, ATP luminescence, 48 h. Potency, µM (titrated, usually from 46.2 µM), most hits filed as inhibitors. hit rate 15% among 420,000. AID 686978, 2013; further: nearly all actives have a fitted effect of over 55% in size
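Luminescent ATP content (CellTiter-Glo) served as the growth readout. Knockout chicken DT40 cells expressing human TDP1 were exposed to compounds without camptothecin for a minimum 48 hr at 37 °C.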
TDP1 cell CPT – growth inhibition of DT40 Tdp1-/-;hTDP1 cells with camptothecin (screen for TDP1 inhibitors); chicken DT40 Tdp1-/-;hTDP1 cells + 20 nM CPT, ATP luminescence, 48 h; Potency, µM (series often up to 46.2 µM), usual class: inhibitors; hit rate 12% among 420,000; AID 686979; further: nearly all actives have a fitted effect of over 55% in size
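Cell growth measured by CellTiter-Glo luminescence after a minimum 48 h, 37 C compound exposure with 20 nM CPT in Tdp1-knockout DT40 cells stably expressing hTDP1, seeded 400/well; qHTS titration format.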
HT1080 IDH1KD tx – kills HT-1080 cells with IDH1 knockdown; HT-1080 IDH1 knockdown viability, ATP luminescence, 48 h; Potency, µM (series often up to 46.1 µM), most hits filed as cytotoxic; hit rate 2% among 360,000
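Knockdown cells (IDH1KD HT-1080) received compounds 2 h after plating at 750 cells/well and were kept 48 h at 37 °C in 5% FBS RPMI. A CellTiter-Glo luminescence read gave % activity for curve fitting.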
HT1080NT lethal – kills 2HG-producing HT-1080-NT fibrosarcoma cells; HT-1080-NT fibrosarcoma viability, CellTiter-Glo ATP luminescence, 48 h; Potency, µM (titrated, usually from 46.1 µM), hits mostly cytotoxic; hit rate 1.6% among 360,000; AID 686970;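 further: NT is the 2HG producing partner of a matched IDH1 knockdown line; nearly all actives have a fitted effect of over 55% in size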
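HT-1080-NT fibrosarcoma cells (2HG-overproducing), 750 cells/well in RPMI with 5% FBS, dosed after 2 h and incubated 48 h at 37C. CellTiter-Glo luminescence normalized to DMSO and no-cell wells; concentration-response curves fitted and classed.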
IL1B secr inh – inflammasome signaling inhibition, IL-1 beta readout; THP-1 LPS/ATP IL-1B secretion, AlphaLISA, 16 h; stronger effect = lower value; activity change, % at 57.5 µM; hit rate 4.7% among 360,000; in the data active means activity change below about -50%; inconclusive means mostly about -30% to -49%
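THP-1 cells pretreated 1 hr with compounds (up to 57.5 uM final), then stimulated with LPS (250 ng/mL final) plus ATP (1.25 mM final); secreted IL-1B measured by AlphaLISA after 16 hr, decreased signal indicating inhibition.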
Hits are given with their value; – = inactive; ? = inconclusive; · = no result shown; [ ] = another dose, or the depositor's remark. Unless noted, the call rests on the fitted dose curve; in most records, active means well fitted curve in the direction sought with a large enough effect; inconclusive means small, poorly fitted or top-dose-only effect, or another doubt; inactive means no such curve, though single readings can be large; an effect the other way counts as inactive or inconclusive.

SMILES	DT40 TDP1 no CPT	TDP1 cell CPT	HT1080 IDH1KD tx	HT1080NT lethal	IL1B secr inh
CC(Nc1nc(N2CCCCC2)nc2ccccc12)c1ccccc1 (stereo unspecified)	23µM	?	?	?	?
CN(C)CCCN(C(=O)c1ccc([N+](=O)[O-])s1)c1nc2cc3c(cc2s1)OCCO3	3.3µM	2.9µM	–	–	-96
Cc1ccc2cc(CCNC(=O)c3cccs3)c(=O)[nH]c2c1	?	–	–	–	–
O=c1[nH]c(CN2CCCCC2)ccc1O	–	–	–	–	–
NC(=O)Nc1ccccc1C(=O)N1CCC(O)(c2ccc(Cl)cc2)CC1	–	–	–	–	–
Cc1cc(C)c2c3c(sc2n1)C(c1cccc(F)c1)C(C#N)=C(N)O3 (stereo unspecified)	16.4µM	?	–	–	-79.3
CN(C)S(=O)(=O)c1ccc(C(=O)Nc2nnc(Cc3ccccc3)s2)cc1	–	–	23µM	?	–
Cc1cc(Br)cc2c1N(Cc1ccccc1OC(C)C)C(=O)C2=O	4.1µM	21µM	·	·	·
CCN1CCC(N2CCN(c3ccccc3OC)CC2)CC1	–	–	–	–	–
Cc1cccc(C2CC(=O)Nc3cc4c(cc32)OCO4)c1 (stereo unspecified)	20.6µM	?	·	·	·
CCn1c2ccccc2c2cc(NC(=O)c3ccc(C)c([N+](=O)[O-])c3)ccc21	3.3µM	5.8µM	–	–	–
O=C(NC1CCCC1)C(c1ccc(Cl)cc1)N1CCc2ccccc21 (stereo unspecified)	–	–	–	–	–
Cc1ccc(NC(=O)CSCc2cc(=O)n3ccsc3n2)c(C)c1	–	–	–	–	–
CCOC(=O)C1CCCN(C(=O)c2ccc(F)c(Cl)c2)CC1 (stereo unspecified)	–	–	–	–	–
O=S(=O)(CCS(=O)(=O)c1ccccc1)c1ccccc1	–	–	?	–	?
Cc1cc(C(F)F)n2nc(C(=O)Nc3cccnc3Cl)nc2n1	–	–	–	–	–
CCCCNC(=S)N1CCn2cccc2C1c1ccccc1 (stereo unspecified)	?	?	–	–	–
Cc1ccc2cc(CCNC(=O)c3cccs3)c(=O)[nH]c2c1C	?	23µM	–	–	–
CCc1ccc(-n2c(=O)c3cccnc3n2CC(=O)N(CC)c2cccc(C)c2)cc1	13µM	23µM	·	·	·
CCCCOc1ccc(C(=O)NCC(=O)N2CC=C(c3ccccc3)CC2)cc1	?	?	–	–	–
CCOC(=O)N1CCC(NC(=O)CC2C(=O)NCCN2Cc2cccc(F)c2F)CC1 (stereo unspecified)	–	–	–	–	–
Cc1ccccc1OCCCCCn1ccnc1	16.4µM	20.6µM	–	–	?
O=C(Cc1ccc(Cl)cc1)Nc1cccc(S(=O)(=O)N2CCCCC2)c1	21µM	?	–	–	–
COC(=O)c1ccc(N2CCN(S(=O)(=O)c3ccc4ccccc4c3)CC2)c([N+](=O)[O-])c1	20.6µM	16.4µM	–	–	–
CC(O)[C@H]1CNC(=O)C(=O)N1CCCCC1CCCCC1 (stereo partly specified)	–	–	–	–	–
SMILES	DT40 TDP1 no CPT	TDP1 cell CPT	HT1080 IDH1KD tx	HT1080NT lethal	IL1B secr inh
COc1ccccc1N(CN1C(=O)c2ccccc2C1=O)C(=O)c1cccc(C)c1	?	21µM	–	–	–
Oc1c(Cl)cc(Cl)cc1/C=N/Nc1ncc(Br)cn1	1.3µM	1.2µM	?	?	–
N/C(=N\OC(=O)c1cccc(C(F)(F)F)c1)c1cnccn1	–	–	–	–	?
CCc1ccc(C(=O)c2cncc(Br)c2)cc1	8.2µM	10µM	–	–	–
COc1ccc2oc(C(=O)OCC(=O)NCc3ccccc3OC)c(C)c2c1	?	–	–	–	–
COc1ccccc1-c1nnc(C2CCN(C(=O)c3cccc(Cl)c3)CC2)o1	16µM	?	·	·	·
Cc1ccc(C)c(CN2CCC(n3nccc3NC(=O)CCCc3ccccc3)CC2)c1	?	?	–	–	?
O=C1CSC(=Nc2ccc(Cl)cc2)N1Cc1cccnc1	?	–	–	–	·
COc1ccccc1/C=N/NC(=O)c1cc2c(ccc3ccccc32)o1	?	16µM	–	–	–
COc1ccc(Cc2nnc(NS(=O)(=O)c3ccc([N+](=O)[O-])cc3)s2)cc1	–	–	–	–	–
N[C@H](CS)C(=O)O	–	–	·	·	·
CCOC(=O)C1=C(O)/C(=C/c2cc(OC)c(OC)c(OC)c2)SC1=Nc1ccc(OC)cc1	21µM	?	–	–	–
Cc1c(Cc2ccccc2)c(=O)oc2cc(OCC(=O)NCC(O)c3ccccc3)ccc12 (stereo unspecified)	18.4µM	?	–	?	–
N#CCC(=O)Nc1ccc(C(=O)OCC(=O)c2ccc3c(c2)OCCO3)cc1	18µM	?	–	–	–
COc1ccc(S(=O)(=O)N2CCN(C(=O)c3ccc([N+](=O)[O-])o3)CC2)cc1	21µM	10µM	?	?	-82
CCOc1ccc(-c2noc(CSc3nnc(Cc4ccccc4)n3-c3cccc(C)c3)n2)cc1	13µM	18.4µM	·	·	·
Cn1ncc([N+](=O)[O-])c1C(=O)N1CCCCCC1	–	–	–	–	–
Cc1cccc(C(=S)N2CCOCC2)n1	–	–	–	–	–
Nc1ncnc2c1ncn2[C@@H]1O[C@H](CNC(=O)[C@@H](N)C2CCCCC2)[C@@H](O)[C@H]1O	–	–	–	–	–
CCC(O)(CC)C(=O)N/N=C/c1cc(Br)cc(Br)c1O	15µM	21µM	?	?	–
CCc1cc(=O)oc2c3c(cc(OCC(=O)Nc4cccnc4)c12)OC(C)(C)CC3	15µM	?	–	–	?
CN(C)Cc1nc2c(c(=O)[nH]1)C1(CCCCC1)Cc1ccccc1-2	23µM	18µM	–	–	–
Cc1ccc(C(=O)NCCSc2ccc(Cl)cc2)cc1S(=O)(=O)Nc1ccccc1	?	?	?	?	-93
O=C(Nc1ccc2c(c1)OCCO2)C(c1cc2ccccc2o1)N1CCN(C/C=C/c2ccccc2)CC1 (stereo unspecified)	16µM	15µM	?	?	–
COc1ccc(-c2c(C(F)(F)F)[nH]n3c(=O)cc(-c4ccccc4)nc23)cc1	?	?	?	–	·
CC1CCC(NC(=O)CN2C(=O)C3CC=CCC3C2=O)CC1 (stereo unspecified)	5.8µM	–	–	–	–
COc1ccc(-n2c(=S)[nH]c3cc(C(=O)N4CCN(c5ccccc5)CC4)ccc3c2=O)cc1	–	–	–	–	–
COc1ccc(C(C(=O)NC(C)(C)C)N(C[C@H]2CC[C@@H]([C@@H]3CC[C@H](CO)O3)O2)C(=O)c2ccccc2)cc1 (stereo partly specified)	–	–	–	–	–

Source: PubChem (National Center for Advancing Translational Sciences (NCATS))
